Tau fibril ThT: blocks human tau fibril formation measured by thioflavin T; recombinant tau K18 P301L, heparin-induced fibrillization, ThT fluorescence; Potency, µM (top dose mostly 57.4 µM), actives largely listed as inhibitors; 2.1% of 270,000 active; further: nearly all actives have a fitted effect of over 55% in size
Target sequence (P10636 561-689 P618L limits assumed): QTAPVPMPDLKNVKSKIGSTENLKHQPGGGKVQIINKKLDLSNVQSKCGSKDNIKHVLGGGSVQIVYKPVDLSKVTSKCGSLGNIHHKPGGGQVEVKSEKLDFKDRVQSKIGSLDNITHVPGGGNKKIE
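Aggregation was driven by heparin (20 uM final) acting on recombinant tau […] bearing P301L in 100 mM sodium acetate pH 7; fibrils were detected with Thioflavin T.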
TRb-SRC2 inh: TRbeta-SRC2 interaction inhibition. TRbeta-SRC2 peptide binding, fluorescence polarization; receptor liganded with 1 µM T3. AID 1469. 0.065% of 280,000 active. Potency, µM (top dose mostly 106 µM), hits mostly inhibitors. P10828; further: nearly all actives have a fitted effect of over 50% in size
Target sequence (P10828 whole entry, looked up): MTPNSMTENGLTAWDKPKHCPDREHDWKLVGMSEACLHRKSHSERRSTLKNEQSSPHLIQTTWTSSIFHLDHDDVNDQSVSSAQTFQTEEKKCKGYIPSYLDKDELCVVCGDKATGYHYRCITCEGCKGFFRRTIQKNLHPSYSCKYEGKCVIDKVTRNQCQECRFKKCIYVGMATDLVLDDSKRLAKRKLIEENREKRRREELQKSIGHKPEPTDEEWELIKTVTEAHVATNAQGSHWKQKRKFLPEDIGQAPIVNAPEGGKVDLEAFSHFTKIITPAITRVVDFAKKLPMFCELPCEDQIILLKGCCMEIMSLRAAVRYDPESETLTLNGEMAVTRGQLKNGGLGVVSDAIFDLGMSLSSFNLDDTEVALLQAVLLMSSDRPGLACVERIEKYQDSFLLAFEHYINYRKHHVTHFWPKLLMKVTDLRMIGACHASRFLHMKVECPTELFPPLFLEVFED
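Each compound concentration gave % activity, normalized to unbound and bound Texas Red SRC2 controls, from polarization read after 5 hr ambient incubation with T3-loaded human TRb LBD.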
Tau fluor counter: counter-screen for tau fibril formation inhibitors; tau K18 P301L (four-repeat tau fragment) Alexa594 fluorescence, heparin fibrillization; Potency, µM (top dose mostly 57.7 µM); 0.93% of 280,000 active; further: nearly all actives have a fitted effect of over 55% in size
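Human K18 P301L tau (15 uM unlabeled plus 0.24 uM Alexa 594-labeled, final) in 100 mM sodium acetate pH 7 was mixed with compound and 20 uM heparin and incubated 6 hr at 37 C.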
TR SRC2 fluor cs: Texas Red fluorescence interference in TRb-SRC2 counter-screen | TRb/SRC2 Texas Red total fluorescence interference | Potency, µM (series often up to 106 µM) | 0.29% of 280,000 active | AID 1479; active means well fitted curve in either direction with a large enough effect; inconclusive means small, poorly fitted or top-dose-only effect
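Flags fluorescent or light-absorbing compounds by total fluorescence, S + 2P, at 555 nm excitation and 632 nm emission. Mixture: 20 nM Texas Red SRC2 peptide, 0.6 uM human TRb LBD, 1 uM T3, 5% DMSO; compound exposure 5 h at ambient temperature.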
KDM4E inh: blocks human JMJD2E demethylase activity; 1.6% of 230,000 active; Potency, µM (doses to about 57.1 µM), actives largely listed as inhibitors; AID 2147; JMJD2E catalytic domain, FDH-coupled NADH fluorescence (FDH is formaldehyde dehydrogenase); B2RXH2; active means well fitted inhibition curve with a large enough effect, not every such curve was filed as active; inconclusive means small, poorly fitted or top-dose-only effect, or another doubt; inactive means no such curve, though single readings can be large or run the other way; further: nearly all actives have a fitted effect of over 50% in size
Tau fibril FP: inhibitors of human tau fibril formation | P10636 | K18 P301L tau heparin fibrillization, Alexa594 FP, 6 h | Potency, µM (series often up to 57.7 µM), hits mostly inhibitors | 0.39% of 280,000 active | AID 1468; further: nearly all actives have a fitted effect of over 55% in size
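Read-out: fluorescence polarization of Alexa 594-labeled tau (0.24 uM), 555 nm excitation, 632 nm emission. Mixtures held 15 uM unlabeled K18 P301L, compound and 20 uM heparin, pH 7 acetate buffer, incubated 6 hr at 37 C.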
A number is an active result; 0 = inactive; ? = inconclusive; - = no result shown; ! = a repeat was not active; [ ] = dose if it differs, or a comment. Only some compounds are listed: those with a hit (about 3.5% of all), similar ones and a draw of the others. Unless noted, the call rests on the fitted dose curve; in most records, active means well fitted curve in the direction sought with a large enough effect; inconclusive means small, poorly fitted or top-dose-only effect, or another doubt; inactive means no such curve, though single readings can be large; an effect the other way counts as inactive or inconclusive.

SMILES	Tau fibril ThT	TRb-SRC2 inh	Tau fluor counter	TR SRC2 fluor cs	KDM4E inh	Tau fibril FP
COc1ncccc1C(=O)N1CCCC(C(=O)c2cccc(OC(C)C)c2)C1 (configuration not stated)	0	0	0	0	0	0
COc1ccc2oc(=O)c(-c3cn4ccc(C)cc4n3)cc2c1	0	0	0	0	0	0
Cn1cc(C2=C(c3cn(CCCSC(=N)N)c4ccccc34)C(=O)NC2=O)c2ccccc21	3.2µM	0	13µM[quencher]	0	0	?
O=c1oc2ccccc2nc1/C=C(O)/C=C\c1ccccc1	28µM	0	0	0	20µM	?
Cc1cc2nc(/N=C(\N)NC(=O)C(C)C)nc(C)c2cc1C	?	0	0	0	0	0
CCOc1ccc(N=Nc2c(C)noc2C)cc1	16µM	0	0	0	0	0
COc1ccc(C(=O)Nc2ccccc2)cc1S(=O)(=O)Nc1ccc(Br)cc1	0	0	0	0	-	?
COc1ccc(-c2cc(-c3ccc(F)cc3)nc(N3CCN(C)CC3)n2)cc1	0	0	0	0	0	0
O=[N+]([O-])c1ccc(C2Oc3ccccc3C3CC(c4ccccc4)=NN32)s1 (configuration not stated)	14µM	0	14µM[quencher]	0	?	?
COc1c(O)cc2oc(-c3ccc(O)cc3)cc(=O)c2c1O	?	0	0	0	0	0
COc1cc2nc(N3CCN(C(=O)[C@@H]4COc5ccccc5O4)CC3)nc(N)c2cc1OC	-	0	-	0	?	-
Cc1ccc(N2NC(=O)/C(=C\c3cc4c(cc3[N+](=O)[O-])OCO4)C2=O)cc1C	14.1µM	0	?	0	0	?
CC[n+]1ccc2cc(OC)c(OC)cc2c1Cc1ccc(OC)c(OC)c1	0	0	0	0	25.1µM	0
Cc1ccc(NC(=O)CCCN2C(=O)/C(=C/C=C/c3ccccc3)SC2=S)cc1	?	0	0	0	0	0
O=S1(=O)C[C@@H]2N=C(N/N=C/c3ccccc3)S[C@@H]2C1	-	0	0	0	0	0
Cc1cc(Nc2cccc(F)c2)nc(-c2ccccc2O)n1	0	0	?	0	?	11µM
CCOc1cccc(C2c3[nH]c4ccccc4c3CCN2C(=O)CSCc2ccc(F)cc2)c1 (configuration not stated)	0	0	0	0	-	0
O=C1N/C(=C/c2ccc(N3CCOCC3)o2)C(=O)N1c1ccccc1	?	0	0	0	0	0
N#Cc1ncc(-c2ccc3c(c2)OCCOCCOCCOCCOCCO3)nc1C#N	22.4µM	0	0	0	0	?
Cc1ccc(C(=O)NCC(=O)Nc2cccc(S(=O)(=O)NC3=NCCCCC3)c2)cc1C	0	0	0	0	0	0
O=C(CC1Nc2cccc3cccc(c23)NC1=O)Nc1ccccc1 (configuration not stated)	0	0	0	0	0	0
Oc1c(C(Nc2nccs2)c2ccc(C(F)(F)F)cc2)ccc2cccnc12 (configuration not stated)	0	0	?	0	3.5µM	?
COc1ccc(Nc2c3c(nc4ccc(NC(=O)/C=C/c5cc(OC)c(OC)c(OC)c5)cc24)CCCC3)cc1OC	?	0	?	0	-	0
Cn1ncc2c(Nc3cccc(Cl)c3)nc(Nc3cccc(Cl)c3)nc21	0	0	?	0	?	8.9µM
COc1cccc(N2CC(NC(=O)c3cccc(OC)c3OC)CC2=O)c1 (configuration not stated)	0	0	0	0	-	0
SMILES	Tau fibril ThT	TRb-SRC2 inh	Tau fluor counter	TR SRC2 fluor cs	KDM4E inh	Tau fibril FP
O=C(NC(=S)Nc1ccccc1Cl)c1csnn1	15.8µM	0	0	0	0	?
Cc1nn(-c2ccccc2)c2sc(C(=O)Nc3cccc(Br)c3)cc12	?	0	?	0	-	7.94µM
C/C(=N\NC(=O)c1ccc(NS(=O)(=O)c2cccs2)cc1)c1ccc(O)cc1O	?	0	?	0	12.6µM	0
CN(C)c1ccc(/C=[N+](\[O-])C2SC(=S)N(C)C2(C)C)cc1 (configuration not stated)	0	0	0	0	?	0
O=C(NN1C(=O)C2C3c4ccccc4C(c4ccccc43)C2C1=O)C1CC1 (configuration not stated)	0	0	0	0	0	0
COc1cc([N+](=O)[O-])cc(/C=N/NC(=O)c2ccc(C)nc2)c1O	11.2µM	0	0	0	14.1µM	0
O=C(NCc1nc(-c2ccc(C(F)(F)F)cc2)no1)Nc1cc(Cl)cc(Cl)c1	-	0	?	0	0	16µM
COc1ccccc1CCN=C(N)NS(=O)(=O)c1ccccc1	0	0	0	0	?	0
Cc1ccc(NC(=O)/C(C#N)=C/c2ccc(-c3ccc(Cl)c(C(=O)O)c3)o2)cc1C	4.5µM	0	0	0	-	0
Cc1cc(C)nc(N/N=C/C2=C(N3CCOCC3)C(=C\c3ccc(Cl)cc3)/CC2)n1	11µM	0	0	0	?	0
C/C(=N\Nc1ccc(S(N)(=O)=O)cc1[N+](=O)[O-])c1ccc2c(c1)OCO2	3.5µM	0	?	0	0	0
CC(=O)Nc1ccc(NC(=O)CSCCc2ccccn2)cc1	0	0	0	0	0	0
CC(=O)Nc1cccc(-c2csc(Nc3ccc(Cl)cn3)n2)c1	?	0	13µM[quencher]	0	?	0
Cc1ccc2nc(N/N=C/c3ccco3)cc(C)c2c1	18µM	0	?	0	?	0
CC(=O)O[C@H]1C2=C(C(=O)[C@H]3O[C@@H]31)[C@@H]1[C@@H]3[C@@H](C)OC=C4[C@H](O)[C@H]5O[C@@H]5C(=O)[C@]43C2O[C@H]1C	?	0[11.2 µM]	0[11.6 µM]	0[11.2 µM]	-	0[11.6 µM]
CSc1ccc(CN2CCN(Cc3ccc([N+](=O)[O-])cc3)CC2)cc1	0	0	0	0	?	0
COc1cc(NC(=O)C(CC(C)C)N2Cc3ccccc3C2=O)cc(OC)c1 (configuration not stated)	0	0	0	0	-	0
Cn1cc(Cl)c(C(=O)Nc2nc3ccccc3s2)n1	0	0	0	0	?	0
CCOc1ccc(/C=C/c2nc3ccccc3n2S(=O)(=O)c2ccc(Br)cc2)cc1	0	0	0	0	-	?
Cc1ccc(N=Cc2cccc(O)c2O)c(C)c1	3.2µM	?	?	0	14µM	8.9µM
O=C(NCC1CCCO1)C(=O)N/N=C/c1cc(Cl)ccc1O (configuration not stated)	0	0	0	0	12.6µM	0
CC(/C=C1\SC(=S)N(c2ccc(C(=O)O)cc2)C1=O)=C\c1ccccc1	-	0	0[0.0958 µM]	0	0	0[0.0958 µM]
Cc1ccc(NC(=O)CSc2nc(C)c(Cc3ccccc3)c(=O)[nH]2)cc1C	0	?	0	40µM![quencher]	0	0
O=C(Nc1cccnc1)c1ccc(NS(=O)(=O)c2cccc([N+](=O)[O-])c2)cc1	0	0	0	0	0	0
Cc1ccc(-c2onc3ccc(C=O)cc23)cc1	25.1µM	0	?	0	?	?

Screening data as filed in PubChem.
